The term AC50 denotes the concentration giving half of the maximal activity seen.

Values joined by “and” are separate entries in the source; they are usually repeats but may differ in a detail not shown here. Equal entries are not always repeated. Results filed as inconclusive are left out. Active and inactive are the calls of the source. The calls were made as follows, unless noted: active = hit-call score of the fitted dose curve at least 0.9, where 1 is the maximum; inconclusive = response in the unintended direction; inactive = score below 0.9.

Experiment [1] concerns Thyroperoxidase (TPO), gene 54314. As to the kind of experiment: CCTE_Simmons_AUR_rTPO: CCTE's Amplex UltraRed Assay for Thyroperoxidase (TPO) Inhibition, Simmons Lab (AID 2283662).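 Also: potency for loss of signal meaning inhibition of peroxidase activity.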 A digest of the protocol: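 Rat thyroid microsomes (5 ug protein) were incubated with test compound (8 concentrations, 5 nM–87.5 uM final, 0.5% DMSO), 25 uM Amplex UltraRed and 300 uM H2O2 in 200 mM phosphate buffer for 30 min at 37C in the dark; fluorescence read at 544/590 nm.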

Experiment [2] can be described thus: Tanguay_ZF_120hpf_SOMI_legacy: (Legacy) Oregon State University Tanguay Lab 120 Hour Post-fertilization zebrafish Assay for Somite Malformation (AID 2283647). A digest of the protocol: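 Read-out: presence or absence of somite malformation in 120 hpf larvae, gain-of-signal relative to DMSO baseline. Embryos lacked chorion (pronase, 4 hpf) and were exposed statically from 6 hpf at 28C; dead larvae not scored.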

The nature of experiment [3]: Tanguay_ZF_120hpf_PFIN_legacy: (Legacy) Oregon State University Tanguay Lab 120 Hour Post-fertilization zebrafish Assay for Pectoral Fin Malformation (AID 2283648).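 Also: each larva judged yes or no for fin defect by brightfield with dead larvae skipped.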 A digest of the protocol:
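Pectoral fin malformation was recorded as a binary endpoint at 120 hpf in wild-type Tropical 5D larvae, which had been dechorionated and exposed statically from 6 hpf at 28C in 0.64% DMSO. Dead embryos were excluded.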

The nature of experiment [4]: Tanguay_ZF_120hpf_PIG_legacy: (Legacy) Oregon State University Tanguay Lab 120 Hour Post-fertilization zebrafish Assay for Pigmentation Malformation (AID 2283650). A digest of the protocol:
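Pigment malformation recorded as a binary call at 120 hpf in zebrafish (Tropical 5D) exposed singly from 6 hpf after pronase dechorionation. Static, sealed, 28C exposure, 0.64% DMSO; mortality excludes scoring; positive-direction fit against DMSO.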

Experiment [5] is described as follows: Tanguay_ZF_120hpf_TRUN_legacy: (Legacy) Oregon State University Tanguay Lab 120 Hour Post-fertilization zebrafish Assay for Truncated Body (AID 2283655). A digest of the protocol:
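Truncated body is recorded as a binary endpoint at 120 hpf by brightfield imaging of wild-type 5D larvae. Exposure runs statically from 6 hpf at 28C with 0.64% DMSO; embryos dying earlier are not scored.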

Experiment [6] in a line: Tanguay_ZF_120hpf_NC_legacy: (Legacy) Oregon State University Tanguay Lab 120 Hour Post-fertilization zebrafish Assay for Notochord and Tail Malformation (AID 2283656). A digest of the protocol: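 Binary notochord-distortion calls, made by brightfield inspection, form the read-out; activity is fitted in the positive direction against DMSO. Exposure ran statically from 6 to 120 hpf at 28C with 0.64% DMSO.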

A short description of experiment [7]: Tanguay_ZF_120hpf_TR_legacy: (Legacy) Oregon State University Tanguay Lab 120 Hour Post-fertilization zebrafish Assay for Touch Response (AID 2283667). A digest of the protocol: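 Binary touch-response endpoint in larvae at 120 hpf after static waterborne exposure from embryo stage (28°C, 0.64% DMSO vehicle, 5 uM trimethyltin chloride as positive control); embryos dead at 24 or 120 hpf excluded; fitted as gain versus DMSO.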

Experiment [8] can be described thus: CCTE_Padilla_ZF_144hpf_TERATOSCORE: (Legacy) CCTE's 144 Hour Post-fertilization zebrafish Assay Teratoscore, Padilla Lab (AID 2283679; active = hit-call score of the fitted dose curve at least 0.9, where 1 is the maximum; inactive = score below 0.9;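 also: zebrafish embryos with chorions exposed by immersion from 6-8 hpf to 5 dpf with daily renewal; teratogenicity score from eye scoring of death hatching and malformations at 144 hpf; higher score means more developmental defects relative to DMSO baseline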). A digest of the protocol:
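Larvae scored by eye at 144 hpf for death, hatching and malformations after a day in clean Hanks'. Before that, daily-renewed exposure at 80 uM (0.4% DMSO, 26C) from roughly 6-8 hpf through 5 dpf, 4 embryos per chemical.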

Experiment [9] can be described thus: STM_H9_OrnCyssISnorm_ratio: Stemina devTOX quickPredict H9 human embryonic stem cell (hESC)-based Assay for Ornithine (ORN):Cystine (CYSS) Ratio (AID 2283714). A digest of the protocol: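 Ratio of internal-standard-normalized ornithine to cystine, measured by UPLC-HRMS in spent media from the last 24 h. H9 cells kept pluripotent, dosed 72 h with daily media and compound renewal; DMSO 0.1% serves as baseline.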

The nature of experiment [10]: Tanguay_ZF_120hpf_ActivityScore_legacy: (Legacy) Oregon State University Tanguay Lab 120 Hour Post-fertilization zebrafish Assay Score for Activity (AID 2283742).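 As to AC50: dechorionated Tropical 5D wild-type zebrafish embryos held singly per well.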 A digest of the protocol: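 Binary scoring of mortality and morphology by brightfield at 24 and 120 hpf, summarised into one activity score from 18 components relative to DMSO. Wild-type Tropical 5D zebrafish, chorion removed at 4 hpf, static exposure 6–120 hpf, 28 °C.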

Experiment [11] in a line: Tanguay_ZF_120hpf_SWIM_legacy: (Legacy) Oregon State University Tanguay Lab 120 Hour Post-fertilization zebrafish Assay for Swim Bladder Malformation (AID 2283654).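 Also: swim bladder malformation in each larva scored yes or no under brightfield.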 A digest of the protocol:
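Scoring is binary for swim bladder defects at 120 hpf, by brightfield inspection of zebrafish larvae. Embryos were exposed singly from 6 hpf after pronase dechorionation, at 28C with 0.64% DMSO; mortality excluded scoring.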

A short description of experiment [12]: Tanguay_ZF_120hpf_CIRC_legacy: (Legacy) Oregon State University Tanguay Lab 120 Hour Post-fertilization zebrafish Assay for Circulatory Malformation (AID 2283651). A digest of the protocol:
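Static exposure, 6–120 hpf, 28C, sealed and dark; one dechorionated 5D embryo/well; DMSO 0.64% v/v final. Binary circulation endpoint by brightfield; dead embryos not scored.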

The nature of experiment [13]: STM_H9_OrnithineISnorm_perc: Stemina devTOX quickPredict H9 human embryonic stem cell (hESC)-based Assay for Ornithine (ORN) Metabolite Biomarker, Normalized (AID 2283712; active = hit-call score of the fitted dose curve at least 0.9, where 1 is the maximum; inactive = score below 0.9;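 also: ornithine released into spent medium during last day measured by mass spectrometry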). A digest of the protocol:
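UPLC-HRMS readout: endogenous ornithine EIC area / 13C-ORN internal standard, then % of 0.1% DMSO median. H9 hESCs (pluripotent), 72h exposure, re-dosed with fresh media q24h; last 24-h spent media, deproteinized in 40% acetonitrile.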

Experiment [14] is described as follows: STM_H9_CystineISnorm_perc: Stemina devTOX quickPredict H9 human embryonic stem cell (hESC)-based Assay for Cystine (CYSS) Metabolite Biomarker, Normalized (AID 2283713; active = hit-call score of the fitted dose curve at least 0.9, where 1 is the maximum; inactive = score below 0.9). A digest of the protocol:
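UPLC-HRMS read-out: endogenous cystine peak area in spent medium, normalized to isotope-labeled internal standard and to median of 0.1% DMSO controls. Pluripotent H9 cells, 72h exposure, daily medium/compound replenishment; medium from last 24h sampled.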

A short description of experiment [15]: CEETOX_H295R_MTT_cell_viability: Viability Assessment in the CeeTox HT-H295R MTT Assay (AID 2283718; active = hit-call score of the fitted dose curve at least 0.9, where 1 is the maximum; inactive = score below 0.9). A digest of the protocol: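 MTT reduction (0.5 mg/ml, 4 h at 37 C; absorbance at 570 and 650 nm) gave viability as background-corrected percent change versus controls. H295R cells had 48 h forskolin (10 uM) prestimulation, then 48 h chemical exposure at 0.1% DMSO.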

In the case of `Cc1cc(Cc2cc(C)cc(C(C)(C)C)c2O)c(O)c(C(C)(C)C)c1`, in [1], the AC50 is 1.04 µM (active).
In the case of `CCCCc1oc2ccccc2c1C(=O)c1cc(I)c(OCCN(CC)CC)c(I)c1`, the outcome in experiment [2], in experiment [3], in experiment [4], in [5], in [6] and in experiment [7] was inactive. In experiment [10], the outcome was inactive. Also, the AC50 is 7.89 µM (active) in experiment [8] and 5 µM (active) in experiment [9].
With `CN(C)CCOC(c1ccccc1)c1ccccc1`, the result in experiment [2], in [4], in [11] and in experiment [6] was inactive. In addition, the AC50 is 24.8 µM (active) in [5], 32.7 µM (active) in [7], 1.55 µM (active) in experiment [9] and 202 µM (active) in experiment [10].
On to `N=C(N)c1ccc(OCCCCCOc2ccc(C(=N)N)cc2)cc1`, for which the molecule was called inactive in experiment [4], in experiment [12], in experiment [11], in [5], in experiment [6] and in [7]. For the same molecule, the call in [10] was inactive. Further, the AC50 in experiment [8] was 41.4 µM (active).
On to `Cc1[nH]nc2c1N=C(c1ccccc1Cl)c1cc([N+](=O)[O-])ccc1N2`, for which the molecule was classed as inactive in experiment [2], in experiment [3], in experiment [4], in [12], in [11] and in [5]. Moreover, the molecule was classed as inactive in [6], in experiment [7] and in [10]. Besides, the AC50 is 2.9 µM (active) in [1]; 1.32 µM (active) in [8]; 2.08 µM (active) in [13]; 1.62 µM (active) in [14]; 1.85 µM (active) in experiment [9].
As to `O=C(CCCN1CCC(O)(c2ccc(Cl)cc2)CC1)c1ccc(F)cc1`, the result in experiment [2], in experiment [4], in experiment [12], in experiment [11], in experiment [5] and in experiment [6] was inactive. In addition, the molecule was classed as inactive in [7], in experiment [13], in experiment [14], in experiment [9] and in experiment [15]. Besides, the values for the AC50 in [3], in [8] and in [10] were 5.92 µM (active), 0.664 µM (active) and 4.09 µM (active), respectively.
For the molecule `O=C1NS(=O)(=O)c2ccccc21`, the molecule was classed as inactive in experiment [2], in [3], in experiment [4], in experiment [12], in [11] and in experiment [5]. Also, the call in [6], in [7], in experiment [14], in [9] and in experiment [10] was inactive. The half-maximal activity concentration (AC50) in experiment [13] was 0.113 µM (active).
With `CS(=O)(=O)c1ccc([C@@H](CC2CCCC2)C(=O)Nc2cnccn2)cc1Cl`, the molecule was called inactive in experiment [3], in experiment [4], in experiment [12], in experiment [5], in experiment [6] and in [7]. The call in experiment [10] was inactive. Further, in experiment [8], the AC50 is 58.6 µM (active).
With `CC(=O)Nc1ccc(O)cc1`, the result in [2], in experiment [3], in [4], in experiment [12], in experiment [11] and in experiment [5] was inactive. In addition, the molecule was classed as inactive in experiment [7] and in experiment [10].
In the case of `CC(C)c1c(C(=O)Nc2ccccc2)c(-c2ccccc2)c(-c2ccc(F)cc2)n1CC[C@@H](O)C[C@@H](O)CC(=O)O`, the AC50 in experiment [8] is 2.65 µM (active) and 3.07 µM (active).

The values above are taken from PubChem BioAssay (EPA / NIEHS).
